Results: ChEMBL document CHEMBL3988442, “University of Dundee, Small-Polar-MMV Screening Library” (2021)
Hit rate of the full screen: of about 48,000 compounds, about 13,000 (27%) showed an effect of 50% or more. The list shows a part of the results.

Test system: Wolbachia pipientis
Assay: Anti-Wolbachia Cell-Based Screen
Assay type: functional
Parameters: scale not given: in the data most compounds retested in dose-response had high values
Conditions: 5 µM

SMILES | Percent Effect [%]
O=C(CCC(=O)c1ccccc1)NC1(C(=O)NCC2CC2)CCCC1 | -11.29
O=C(O)C(F)(F)F.O=C1COC2(CCN(Cc3cccs3)CC2)CN1c1cncnc1 | 100.5
NC(=O)N1CC[C@H]2CO[C@H](CNC(=O)c3ccnnc3)[C@H]2C1 | -2.645
CC(C)(C)CC(=O)N1CCC(n2cc(C3(O)CCCC3)nn2)CC1 | 20.32
CCOC(=O)NC(CNC(=O)c1ccccn1)CC(C)C (centres undefined) | -0.8901
CC1CN(Cc2cccc(CNC3CCCC3)c2)CCO1 (centres undefined) | 2.611
CN(C)Cc1nnc(C2CCCN(c3cc(C(F)(F)F)ccn3)C2)n1C (centres undefined) | -6.748
COc1ccc2c(c1)CCCN2C(=O)CNCC1CN(C)CCO1 (centres undefined) | 15.31
Cc1ccnc(N2CCC(NCCOc3ccccc3)CC2)n1 | -3.135
CCN(CC)S(=O)(=O)N1CCCC(c2nccn2Cc2cccnc2)C1 (centres undefined) | -1.362
CCCS(=O)(=O)N1CCN(c2cc(-n3cnc(C)c3C)ncn2)CC1 | -4.672
CN(C)C[C@H]1OC[C@@H]2CCN(C(=O)Cc3cccs3)C[C@@H]21.O=C(O)C(F)(F)F | -1.59
Cc1cc(CN(C)C2CCCN(Cc3noc(C4CC4)n3)C2)no1 (centres undefined) | 1.987
COC(=O)CNc1cc(C(=O)NCC(F)(F)F)cc(F)c1C | 5.099
CS(=O)(=O)N1CCc2nc(NC(=O)Nc3c(F)cccc3F)sc2C1 | -13.59
CCc1ccc(CCC(=O)NCc2nnc[nH]2)cc1 | 9.868
CC(C)C(NC(=O)NCCNc1ccccn1)c1cccs1 (centres undefined) | -3.383
CNC(=O)C1CN(C(=O)c2ccncc2)CCN(S(C)(=O)=O)C1 (centres undefined) | 113
O=C(Cn1ccnc1)N1C[C@@H]2CC[C@H](Oc3ccc(Cl)cc3)[C@@H]2C1 | 109.7
Cc1nsc(NC(=O)N2CCC(C(C)(C)O)CC2)n1 | -12.37
Cc1cc(C)n(C2CCCN(C(=O)c3cccc4c3OCO4)C2)n1 (centres undefined) | 86.78
CS(=O)(=O)NCC1CCCCN1C(=O)c1cccc(C(F)(F)F)c1 (centres undefined) | 93.67
COC(CNC(=O)c1cc(C)on1)c1ccccc1C (centres undefined) | 2.502
COCCC1(CO)CCCN(Cc2ccc(C(F)(F)F)nc2)C1 (centres undefined) | 4.896
CN1CC(=O)N(c2cccc(F)c2)CC12CCN(Cc1ccccn1)C2 (centres undefined) | 2.437
Cc1c(C(=O)N2CCCN(S(C)(=O)=O)CC2)cnn1C | 116.6
COc1ccc2c(ccn2CCC(=O)Nc2nc[nH]n2)c1 | 112.1

SMILES | Percent Effect [%]
CCn1cc(S(=O)(=O)NC2CCCC2)cn1 | 8.847
Cn1ccnc1CN1CCN(CC(=O)NCc2ccccc2F)CC1 | 129
CC(C(=O)O)N1CC2(CCC1=O)CCN(CCc1ccccc1)CC2 (centres undefined) | -3.737
CC1=C[C@@H](CN2CCOCC2)[C@H](C(C)C)C[C@H]1Cc1nnc(C)o1 | -6.193
Cc1ccc(NC(=O)c2nc3c(s2)CCCN3C(C)C)cn1 | 4.841
Cc1ccc([C@H]2CN(C(C)C)C[C@@H]2NS(=O)(=O)N2CCOCC2)o1 | -9.511
Cc1cc(CN(C)C(=O)NC2CCCC2)no1 | -3.677
Cc1cc(C(C)NC(=O)N2CCC(n3cncn3)CC2)c(C)s1 (centres undefined) | 2.137
O=C(O)c1cc(C2=CCCCC2)cc(S(=O)(=O)NCc2ccccn2)c1 | -10.69
CC(C)=CCC1(C(=O)O)CCCN(c2ccnc(C)n2)C1 (centres undefined) | -9.118
O=C(c1ccc2nncn2c1)N1CCCC(n2ccnc2)C1 (centres undefined) | 105.7
Cn1ncc2c(N3CCCN(C(=O)c4ccsc4)CC3)ncnc21 | 109.6
c1cnn([C@@H]2CN(Cc3nccs3)[C@@H]3CCCO[C@@H]32)c1 | -0.08077
O=c1cc(N2CCNCC2)cnn1CCCn1cccn1 | 6.31
CCc1nc(CN2CCCN(C(=O)C(C)n3ccnc3)CC2)cs1 (centres undefined) | 0.184
O=C1CN(c2ccc(CNc3cncc(-n4cccn4)n3)cc2)CCN1 | 17.5
CCN1CCC(NC(=O)CN2CCc3c(nc(C4CC4)n3C)C2)CC1 | -1.72
Cc1ccc(CN2CCOCC2c2[nH]ncc2C)cn1 (centres undefined) | 135.2
Cc1nn2c(N3CCC(O)C3)cc(-c3ccccc3)nc2c1C (centres undefined) | 3.691
O=C(c1cc2c(s1)CCC2)N1CCN(c2cnccn2)CC1 | 87.73
CCn1cc(C(=O)NCC(C)(CC)N2CCOCC2)c2ccccc21 (centres undefined) | 6.626
Cc1ncc(CNC(=O)c2nn(C)c3c2CS(=O)(=O)CC3)s1 | 8.614
Clc1cccc(N2CCC(NCc3cc[nH]n3)C2)c1 (centres undefined) | -6.457
CC(NC(=O)CN(C)S(C)(=O)=O)c1ccc(F)cc1 (centres undefined) | -21.23
CC(=O)NC1(C(=O)N2CCC(Nc3cccnn3)CC2)CCCCC1 | 6.747
c1ccc(Cc2nnc(CN3CCCC3Cn3cccn3)o2)cc1 (centres undefined) | 131.9
CCS(=O)(=O)NCC1Cn2nnc(-c3cccc(C)c3)c2CO1 (centres undefined) | -10.41
